# Source: PubChem BioAssay (EPA / NIEHS)
# Records with an inconclusive call do not appear. Calls of active or inactive are those of the source. How the source made its calls: active means hit-call score of the fitted dose curve at least 0.9, where 1 is the maximum; inconclusive means response in the unintended direction; inactive means score below 0.9.
# Experiments:
# [1] = system: 5-hydroxytryptamine receptor 2C (pig); test: NVS_GPCR_p5HT2C: NovaScreen (NVS) G Protein-Coupled Receptor Assay for pig Serotonin, 5-Hydroxytryptamine Receptor 2C (5HT2C) (AID 2283288)
# Summary of the method: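 Pig choroid plexus membranes; radioligand competitive binding, filter-based scintillation counting, read 1 h after dosing. Primary screen in duplicate at 25 uM; actives then run as concentration series; loss of signal versus DMSO baseline.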
# [2] = biological target: mouse Cholecystokinin, CCK1 Receptor (CCKA), Cckar (gene 12425) (UniProt O08786); test: NVS_GPCR_mCCKAPeripheral: NovaScreen (NVS) G Protein-Coupled Receptor Assay for mouse Cholecystokinin, CCK1 Receptor (CCKA) (AID 2283285)
# Summary of the method: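 Radioligand competitive displacement on mouse pancreatic membranes, 2 h incubation; filter-based scintillation counting, loss of signal versus DMSO. Single-concentration screen at 25 uM in duplicate, actives retested in concentration-response up to 50 uM.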
# [3] = biological target: rat Adrenergic, Alpha 1, Non-selective Receptor (Adra1), Adra1a (gene 29412) (UniProt P43140); test: NVS_GPCR_rAdra1_NonSelective: NovaScreen (NVS) G Protein-Coupled Receptor Assay for rat Adrenergic, Alpha 1, Non-selective Receptor (Adra1) (AID 2283289)
# Summary of the method: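 Rat forebrain membranes; radioligand displacement read by filter-based scintillation counting 1 h after dosing. Primary screen in duplicate at 25 uM; hits (e.g. ≥30% inhibition) rerun as concentration–response to 50 uM max. Fitted versus DMSO.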
# [4] = biological target: human Opioid Receptor Mu (Opiate Mu), OPRM1 (gene 4988) (UniProt P35372); test: NVS_GPCR_hOpiate_mu: NovaScreen (NVS) G Protein-Coupled Receptor Assay for human Opioid Receptor Mu (Opiate Mu) (AID 2283290);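 further: hits lower bound tracer signal versus DMSO meaning displacement of the ligand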
# Summary of the method: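 CHO-derived receptor protein, cell-free; radioligand displacement, filtration + scintillation counting, read at 2.5 h. DMSO = negative control/baseline. Primary: 25 uM single conc, duplicate; secondary: concentration series.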
# [5] = biological target: human Neurokinin, NK2 Receptor, TACR2 (gene 6865) (UniProt P21452); test: NVS_GPCR_hNK2: NovaScreen (NVS) G Protein-Coupled Receptor Assay for human Neurokinin, NK2 Receptor (AID 2283278);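 further: actives reduce bound radioligand signal relative to DMSO baseline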
# Summary of the method: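 Filter-based scintillation counting measured radioligand bound to receptor extracted from CHO cells, 4 hours after compound addition. Chemicals screened first at 25 uM in duplicate, with actives retested in concentration series relative to DMSO.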
# [6] = biological target: Muscarinic acetylcholine receptor M2 (Homo sapiens) (UniProt P08172); test: NVS_GPCR_hM2: NovaScreen (NVS) G Protein-Coupled Receptor Assay for human Muscarinic, M2 Receptor (AID 2283273)
# Summary of the method: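 CHO membrane prep, radioligand + test compound, 1 h; filtration, scintillation count. Screen 25 uM duplicate → conc. series for actives. Readout: decrease in binding vs DMSO control.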
# [7] = biological target: human Muscarinic, M4 Receptor, CHRM4 (gene 1132) (UniProt P08173); test: NVS_GPCR_hM4: NovaScreen (NVS) G Protein-Coupled Receptor Assay for human Muscarinic, M4 Receptor (AID 2283274)
# Summary of the method: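 Cell-free radioligand displacement using CHO-derived human M4 receptor protein, 1 h after dosing; bound radioactivity by filtration and scintillation counting. Primary screen single 25 uM duplicate, actives followed in concentration series.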
# [8] = biological target: Muscarinic acetylcholine receptor M5 (Homo sapiens) (UniProt P08912); test: NVS_GPCR_hM5: NovaScreen (NVS) G Protein-Coupled Receptor Assay for human Muscarinic, M5 Receptor (AID 2283275)
# Summary of the method: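 Radioligand displacement on CHO-derived membrane preparations, 1 h, filter-based scintillation counting. Single-concentration duplicate screen at 25 uM; hits (e.g. 30% inhibition) retested in singleton concentration-response up to 50 uM. Loss of binding fitted versus DMSO.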
# [9] = biological target: human Opioid Receptor Delta 1 (Opiate D1), OPRD1 (gene 4985) (UniProt P41143); test: NVS_GPCR_hOpiate_D1: NovaScreen (NVS) G Protein-Coupled Receptor Assay for human Opioid Receptor Delta 1 (Opiate D1) (AID 2283280)
# Summary of the method: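 Radioligand displacement on membranes from CHO cells expressing the receptor, read by filter scintillation counting 1 h after dosing. Duplicate single-point screen at 25 uM, then concentration series for actives; loss of signal versus DMSO.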
# [10] = biological target: human Neurotensin Receptor (NTS), NTSR1 (gene 4923) (UniProt P30989); test: NVS_GPCR_hNTS: NovaScreen (NVS) G Protein-Coupled Receptor Assay for human Neurotensin Receptor (NTS) (AID 2283279)
# Summary of the method: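 Radioligand displacement on human NTSR1 protein from CHO cells, cell-free, 1 h, filter-based scintillation counting. Primary screen at 25 uM in duplicate; hits rerun in concentration-response up to 50 uM.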
# [11] = biological target: human Vasopressin 1A Receptor (V1A), AVPR1A (gene 552) (UniProt P37288); test: NVS_GPCR_hV1A: NovaScreen (NVS) G Protein-Coupled Receptor Assay for human Vasopressin 1A Receptor (V1A) (AID 2283284)
# Summary of the method: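 Cell-free radioligand displacement on human platelet preparations, 1.5 h incubation, filter-based scintillation counting. Chemicals first tested in duplicate at 25 uM; actives then run in concentration-response up to 50 uM, loss of signal fitted against DMSO.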
# [12] = biological target: guinea pig Bradykinin Receptor B2 (BK2), BDKRB2 (gene 100135486) (UniProt O70526); test: NVS_GPCR_gBK2: NovaScreen (NVS) G Protein-Coupled Receptor Assay for guinea pig Bradykinin Receptor B2 (BK2) (AID 2283292)
# Summary of the method: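 Radioligand displacement on guinea pig ileum membranes for 1 h, read by filter-based scintillation counting; loss of signal relative to DMSO. Compounds were screened in duplicate at 25 uM, and those passing the threshold were retested in concentration-response up to 50 uM.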
# [13] = biological target: human Thromboxane A2 Receptor (TXA2), TBXA2R (gene 6915) (UniProt P21731); test: NVS_GPCR_hTXA2: NovaScreen (NVS) G Protein-Coupled Receptor Assay for human Thromboxane A2 Receptor (TXA2) (AID 2283282);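 further: actives reduce bound radioligand signal relative to DMSO baseline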
# Summary of the method: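 Cell-free radioligand binding with human platelet-derived receptor; 1 h after dosing, filter-based scintillation counting, loss of signal vs DMSO. Primary screen in duplicate at 25 uM.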
# [14] = biological target: rat Serotonin, 5-Hydroxytryptamine Receptor 1 (5HT1), Non-Selective Binding, Htr1a (gene 24473) (UniProt P19327); test: NVS_GPCR_r5HT1_NonSelective: NovaScreen (NVS) G Protein-Coupled Receptor Assay for rat Serotonin, 5-Hydroxytryptamine Receptor 1 (5HT1), Non-Selective Binding (AID 2283286)
# Summary of the method: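 Rat cortical membranes, radioligand displacement, 1 h incubation, read by filter scintillation. Primary screen in duplicate at 25 uM. Hits (e.g. ≥30% inhibition) went to concentration-response up to 50 uM, fitted as loss of binding versus DMSO.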
# [15] = biological target: Muscarinic acetylcholine receptor M3 (Homo sapiens) (UniProt P20309); test: NVS_GPCR_hM3: NovaScreen (NVS) G Protein-Coupled Receptor Assay for human Muscarinic, M3 Receptor (AID 2283272)
# Summary of the method: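 Radioligand displacement binding on human M3 receptor in CHO-derived membranes, 1 h incubation, filter-based scintillation counting. Primary screen in duplicate at 25 uM; actives followed up in concentration series; loss of signal versus DMSO.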
# [16] = biological target: human Neuropeptide Receptor Y1 (NPY1), NPY1R (gene 4886) (UniProt P25929); test: NVS_GPCR_hNPY1: NovaScreen (NVS) G Protein-Coupled Receptor Assay for human Neuropeptide Receptor Y1 (NPY1) (AID 2283276)
# Summary of the method: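 Cell-free radioligand binding using receptor extracted from SK-N-MC cells, 1 h incubation, filter-based scintillation counting. Primary screen single concentration 25 uM in duplicate; actives followed in concentration series. Loss of bound signal scored versus DMSO.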
# [17] = biological target: human Orphanin, Opioid Related Nociceptin Receptor 1 (ORL1), OPRL1 (gene 4987) (UniProt P41146); test: NVS_GPCR_hORL1: NovaScreen (NVS) G Protein-Coupled Receptor Assay for human Orphanin, Opioid Related Nociceptin Receptor 1 (ORL1) (AID 2283283)
# Summary of the method: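 Filter-based radioligand displacement with receptor extracted from HEK293 cells, read 1 hour after dosing by scintillation counting. Duplicate single-point screen at 25 uM; qualifying chemicals then run in concentration-response to 50 uM, analysed relative to DMSO.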
# [18] = system: rabbit Platelet Activating Factor Receptor (PAF), gene 100354046; test: NVS_GPCR_rabPAF: NovaScreen (NVS) G Protein-Coupled Receptor Assay for rabbit Platelet Activating Factor Receptor (PAF) (AID 2283287)
# Summary of the method: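 Rabbit platelet membrane preparation; radioligand displacement read by filter-based scintillation counting 1 h after dosing, loss of signal versus DMSO. Primary screen in duplicate at 25 uM, actives followed up in concentration series.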
# [19] = biological target: human Purinergic Receptor P2Y, P2RY1 (gene 5028) (UniProt P47900); test: NVS_GPCR_hPY2: NovaScreen (NVS) G Protein-Coupled Receptor Assay for human Purinergic Receptor P2Y (AID 2283281)
# Summary of the method: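 Cell-free radioligand binding using U937-derived protein, 1 h after dosing, filter-based scintillation counting. Screened in duplicate at 25 uM; actives rerun as concentration-response up to 50 uM; loss of signal versus DMSO.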
# Sequence of human Opioid Receptor Mu (Opiate Mu), OPRM1 (gene 4988) (P35372 whole entry, looked up): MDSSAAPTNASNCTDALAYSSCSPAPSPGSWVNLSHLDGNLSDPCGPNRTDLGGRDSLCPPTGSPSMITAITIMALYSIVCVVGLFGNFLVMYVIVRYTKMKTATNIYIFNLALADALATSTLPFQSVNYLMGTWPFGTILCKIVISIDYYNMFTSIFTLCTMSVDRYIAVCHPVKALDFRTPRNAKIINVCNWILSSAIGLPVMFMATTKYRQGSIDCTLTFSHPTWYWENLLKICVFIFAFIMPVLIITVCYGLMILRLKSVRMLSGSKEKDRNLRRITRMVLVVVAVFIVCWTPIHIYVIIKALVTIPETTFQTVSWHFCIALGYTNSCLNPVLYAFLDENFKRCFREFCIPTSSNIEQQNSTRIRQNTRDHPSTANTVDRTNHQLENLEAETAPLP
# Sequence of human Opioid Receptor Delta 1 (Opiate D1), OPRD1 (gene 4985) (P41143 whole entry, looked up): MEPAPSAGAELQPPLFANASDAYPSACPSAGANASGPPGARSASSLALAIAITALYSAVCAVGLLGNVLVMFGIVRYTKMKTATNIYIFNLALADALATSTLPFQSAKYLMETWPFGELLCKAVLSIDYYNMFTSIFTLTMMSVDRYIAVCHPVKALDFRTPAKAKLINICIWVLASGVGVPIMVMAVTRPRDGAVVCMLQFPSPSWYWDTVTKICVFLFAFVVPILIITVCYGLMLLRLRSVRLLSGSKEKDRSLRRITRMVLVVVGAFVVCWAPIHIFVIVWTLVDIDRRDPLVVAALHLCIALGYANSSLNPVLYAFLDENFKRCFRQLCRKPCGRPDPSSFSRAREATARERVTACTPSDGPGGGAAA
# Sequence of mouse Cholecystokinin, CCK1 Receptor (CCKA), Cckar (gene 12425) (O08786 whole entry, looked up): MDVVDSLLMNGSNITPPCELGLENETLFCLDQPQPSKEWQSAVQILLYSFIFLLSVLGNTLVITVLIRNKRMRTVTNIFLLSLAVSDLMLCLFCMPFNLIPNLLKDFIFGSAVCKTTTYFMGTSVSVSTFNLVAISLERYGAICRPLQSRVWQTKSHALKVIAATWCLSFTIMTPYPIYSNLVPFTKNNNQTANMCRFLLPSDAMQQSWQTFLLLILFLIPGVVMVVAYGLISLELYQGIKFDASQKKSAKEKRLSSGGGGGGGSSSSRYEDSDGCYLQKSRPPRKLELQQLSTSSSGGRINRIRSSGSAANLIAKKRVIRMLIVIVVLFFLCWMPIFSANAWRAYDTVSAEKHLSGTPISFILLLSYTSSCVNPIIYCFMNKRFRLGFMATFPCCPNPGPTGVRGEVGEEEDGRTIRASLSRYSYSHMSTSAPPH
# Sequence of rat Serotonin, 5-Hydroxytryptamine Receptor 1 (5HT1), Non-Selective Binding, Htr1a (gene 24473) (P19327 whole entry, looked up): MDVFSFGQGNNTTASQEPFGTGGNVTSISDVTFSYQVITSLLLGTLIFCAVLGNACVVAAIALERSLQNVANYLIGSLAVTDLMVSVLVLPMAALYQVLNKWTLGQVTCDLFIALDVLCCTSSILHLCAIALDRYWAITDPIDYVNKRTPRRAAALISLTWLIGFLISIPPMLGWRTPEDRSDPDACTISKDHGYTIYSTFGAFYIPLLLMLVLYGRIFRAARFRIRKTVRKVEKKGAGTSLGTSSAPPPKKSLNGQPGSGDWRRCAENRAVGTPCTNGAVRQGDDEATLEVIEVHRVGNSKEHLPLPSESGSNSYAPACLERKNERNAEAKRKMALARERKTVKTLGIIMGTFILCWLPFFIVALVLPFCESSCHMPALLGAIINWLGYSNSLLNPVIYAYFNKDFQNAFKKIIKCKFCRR
# Sequence of rat Adrenergic, Alpha 1, Non-selective Receptor (Adra1), Adra1a (gene 29412) (P43140 whole entry, looked up): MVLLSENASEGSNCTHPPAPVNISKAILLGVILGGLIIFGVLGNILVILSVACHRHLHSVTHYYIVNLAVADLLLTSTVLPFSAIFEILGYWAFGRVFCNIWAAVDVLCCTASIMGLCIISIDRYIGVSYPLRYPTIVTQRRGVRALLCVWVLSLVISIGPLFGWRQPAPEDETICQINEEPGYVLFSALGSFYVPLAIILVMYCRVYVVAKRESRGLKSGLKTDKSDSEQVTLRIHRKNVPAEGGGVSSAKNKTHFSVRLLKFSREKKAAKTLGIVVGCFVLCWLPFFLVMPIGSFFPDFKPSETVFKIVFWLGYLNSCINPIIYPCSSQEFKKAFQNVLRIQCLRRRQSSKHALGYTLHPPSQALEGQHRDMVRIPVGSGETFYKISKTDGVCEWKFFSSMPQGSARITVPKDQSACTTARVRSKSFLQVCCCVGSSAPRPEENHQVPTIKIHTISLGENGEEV
# Sequence of Muscarinic acetylcholine receptor M5 (Homo sapiens) (P08912 whole entry, looked up): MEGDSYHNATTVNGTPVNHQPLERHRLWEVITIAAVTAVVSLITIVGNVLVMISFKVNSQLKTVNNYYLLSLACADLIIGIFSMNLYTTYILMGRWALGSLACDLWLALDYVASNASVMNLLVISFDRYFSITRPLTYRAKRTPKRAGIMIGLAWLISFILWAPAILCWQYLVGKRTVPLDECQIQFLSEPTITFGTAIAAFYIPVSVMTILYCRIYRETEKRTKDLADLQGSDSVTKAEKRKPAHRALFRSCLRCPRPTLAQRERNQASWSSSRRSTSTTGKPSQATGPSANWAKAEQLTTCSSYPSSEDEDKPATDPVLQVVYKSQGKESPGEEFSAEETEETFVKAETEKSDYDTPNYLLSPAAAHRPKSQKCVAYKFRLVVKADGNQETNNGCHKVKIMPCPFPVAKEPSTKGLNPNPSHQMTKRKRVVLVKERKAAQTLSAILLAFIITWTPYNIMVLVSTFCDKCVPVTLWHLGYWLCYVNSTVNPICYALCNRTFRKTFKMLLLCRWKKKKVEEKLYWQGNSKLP
# Sequence of human Thromboxane A2 Receptor (TXA2), TBXA2R (gene 6915) (P21731 whole entry, looked up): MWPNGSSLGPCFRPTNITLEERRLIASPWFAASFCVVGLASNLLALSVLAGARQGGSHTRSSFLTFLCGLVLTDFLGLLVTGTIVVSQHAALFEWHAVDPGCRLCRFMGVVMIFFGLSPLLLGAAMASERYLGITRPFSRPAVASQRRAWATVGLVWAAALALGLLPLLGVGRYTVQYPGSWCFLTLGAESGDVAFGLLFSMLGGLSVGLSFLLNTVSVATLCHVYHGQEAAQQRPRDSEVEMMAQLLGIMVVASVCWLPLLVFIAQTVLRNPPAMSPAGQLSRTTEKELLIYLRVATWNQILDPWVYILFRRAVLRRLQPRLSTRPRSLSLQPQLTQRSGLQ
# Sequence of Muscarinic acetylcholine receptor M3 (Homo sapiens) (P20309 whole entry, looked up): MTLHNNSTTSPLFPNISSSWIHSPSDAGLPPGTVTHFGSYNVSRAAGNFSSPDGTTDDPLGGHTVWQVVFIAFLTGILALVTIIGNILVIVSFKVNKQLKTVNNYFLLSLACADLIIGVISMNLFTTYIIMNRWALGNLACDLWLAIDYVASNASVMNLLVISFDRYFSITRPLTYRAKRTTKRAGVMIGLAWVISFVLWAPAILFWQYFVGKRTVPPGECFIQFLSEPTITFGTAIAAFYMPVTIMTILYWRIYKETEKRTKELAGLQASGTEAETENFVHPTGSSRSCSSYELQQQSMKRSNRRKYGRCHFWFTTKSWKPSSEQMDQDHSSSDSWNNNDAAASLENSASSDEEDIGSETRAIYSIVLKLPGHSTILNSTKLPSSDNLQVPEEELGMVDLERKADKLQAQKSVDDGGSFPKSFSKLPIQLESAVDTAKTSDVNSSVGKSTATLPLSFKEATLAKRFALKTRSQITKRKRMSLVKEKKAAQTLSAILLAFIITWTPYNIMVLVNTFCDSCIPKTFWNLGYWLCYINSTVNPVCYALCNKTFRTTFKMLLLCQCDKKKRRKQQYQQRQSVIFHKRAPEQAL
# Sequence of human Neurokinin, NK2 Receptor, TACR2 (gene 6865) (P21452 whole entry, looked up): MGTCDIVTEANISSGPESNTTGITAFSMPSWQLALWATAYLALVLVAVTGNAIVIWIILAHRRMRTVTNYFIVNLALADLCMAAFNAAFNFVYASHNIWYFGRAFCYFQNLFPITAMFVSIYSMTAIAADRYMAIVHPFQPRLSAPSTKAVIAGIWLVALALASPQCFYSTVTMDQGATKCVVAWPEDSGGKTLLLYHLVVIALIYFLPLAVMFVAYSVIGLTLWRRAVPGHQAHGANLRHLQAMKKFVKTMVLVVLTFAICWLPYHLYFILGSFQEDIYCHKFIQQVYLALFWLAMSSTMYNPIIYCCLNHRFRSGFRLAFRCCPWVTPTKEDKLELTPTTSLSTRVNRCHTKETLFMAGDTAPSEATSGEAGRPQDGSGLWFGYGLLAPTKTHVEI
# Sequence of Muscarinic acetylcholine receptor M2 (Homo sapiens) (P08172 whole entry, looked up): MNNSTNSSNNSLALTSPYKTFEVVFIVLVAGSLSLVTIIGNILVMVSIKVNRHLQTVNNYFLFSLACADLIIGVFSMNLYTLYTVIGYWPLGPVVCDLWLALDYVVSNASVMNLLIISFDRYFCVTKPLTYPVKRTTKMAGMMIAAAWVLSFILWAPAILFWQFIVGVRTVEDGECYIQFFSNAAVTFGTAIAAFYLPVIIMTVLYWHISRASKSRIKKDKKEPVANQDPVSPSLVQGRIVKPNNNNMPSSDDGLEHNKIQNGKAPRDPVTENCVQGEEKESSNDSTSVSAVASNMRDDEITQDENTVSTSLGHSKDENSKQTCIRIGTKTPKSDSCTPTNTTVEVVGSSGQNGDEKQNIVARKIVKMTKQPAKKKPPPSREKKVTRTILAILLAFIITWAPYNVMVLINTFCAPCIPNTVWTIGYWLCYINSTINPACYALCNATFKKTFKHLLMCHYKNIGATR
# Sequence of human Muscarinic, M4 Receptor, CHRM4 (gene 1132) (P08173 whole entry, looked up): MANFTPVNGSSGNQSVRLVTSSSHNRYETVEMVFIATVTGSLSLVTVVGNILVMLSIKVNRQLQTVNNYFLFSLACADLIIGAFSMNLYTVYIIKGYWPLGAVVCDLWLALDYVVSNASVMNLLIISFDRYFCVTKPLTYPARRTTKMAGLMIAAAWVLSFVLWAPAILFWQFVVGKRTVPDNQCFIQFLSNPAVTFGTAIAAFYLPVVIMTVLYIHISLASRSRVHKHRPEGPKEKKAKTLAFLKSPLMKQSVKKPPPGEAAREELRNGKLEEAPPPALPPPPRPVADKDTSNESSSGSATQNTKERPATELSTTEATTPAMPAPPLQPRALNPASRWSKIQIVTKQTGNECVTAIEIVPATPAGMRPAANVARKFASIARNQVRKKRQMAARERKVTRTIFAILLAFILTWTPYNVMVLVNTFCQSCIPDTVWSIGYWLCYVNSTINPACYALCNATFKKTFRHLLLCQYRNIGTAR
smiles,measurement,setting,value
O=[N+]([O-])c1ccc(O)cc1,outcome,[1],inactive
O=C(O)Cc1cc(I)c(Oc2cc(I)c(O)c(I)c2)c(I)c1,outcome,[2],inactive
same,outcome,[3],inactive
same,AC50,[4],14.3 µM (active)
Cc1cc(CCN2CCN(c3nsc4ccccc34)CC2)cc2c1NC(=O)CC2(C)C,AC50,[5],5.07 µM (active)
same,AC50,[1],0.00247 µM (active)
CC(C)(C)c1ccc(O)c(C(C)(C)C)c1,outcome,[4],inactive
CC(=O)NC1(c2cccc(F)c2)CCN(CC[C@@]2(c3ccc(Cl)c(Cl)c3)CN(c3ccccc3)C(=O)CO2)CC1,AC50,[6],8.68 µM (active)
same,AC50,[7],13.9 µM (active)
same,AC50,[8],10.6 µM (active)
same,AC50,[5],0.00268 µM (active)
same,outcome,[9],inactive
same,AC50,[1],3.53 µM (active)
same,AC50,[3],11.8 µM (active)
same,AC50,[4],10.3 µM (active)
CC(C)(C)CC(C)(C)c1ccc(O)c(-n2nc3ccccc3n2)c1,AC50,[10],19.4 µM (active)
CCCCCCCCC(=O)O,AC50,[11],5.76 µM (active)
same,outcome,[3],inactive
same,outcome,[12],inactive
CC[C@H](C)[C@@H](C(=O)O)n1sc2ccccc2c1=O,outcome,[9],inactive
same,outcome,[13],inactive
CN1CCN(c2ccccc2/C=C2\SCCN(c3ccc(Cl)c(Cl)c3)C2=O)CC1,AC50,[5],6.97 µM (active)
same,AC50,[14],0.626 µM (active)
same,AC50,[1],0.748 µM (active)
ClC1=C(Cl)C(Cl)(Cl)C(Cl)=C1Cl,outcome,[2],inactive
NC(=O)N(O)[C@@H]1C=C[C@H](Oc2cccc(Oc3ccc(F)cc3)c2)C1,outcome,[15],inactive
same,AC50,[7],25 µM (active)
same,outcome,[8],inactive
same,outcome,[5],inactive
same,AC50,[10],8.13 µM (active)
same,outcome,[3],inactive
same,outcome,[4],inactive
CC#C[C@]1(O)CC[C@H]2[C@@H]3CCC4=CC(=O)CCC4=C3[C@@H](c3ccc(N(C)C)cc3)C[C@@]21C,AC50,[4],0.908 µM (active)
CN1CCC[C@H]1c1cccnc1,outcome,[7],inactive
same,outcome,[8],inactive
CCCOc1sc(C(=O)N2CCC(c3cc(CN)ccc3F)CC2)c(C)c1Br,AC50,[15],11.3 µM (active)
same,AC50,[6],12.2 µM (active)
same,AC50,[7],11.1 µM (active)
same,AC50,[8],4.84 µM (active)
same,AC50,[16],13.5 µM (active)
same,AC50,[5],7.85 µM (active)
same,AC50,[9],9.25 µM (active)
same,outcome,[13],inactive
same,AC50,[17],24 µM (active)
same,outcome,[11],inactive
same,AC50,[2],27.1 µM (active)
same,AC50,[14],5.18 µM (active)
same,AC50,[18],23.2 µM (active)
same,AC50,[1],16.6 µM (active)
same,AC50,[3],20.6 µM (active)
same,AC50,[4],3.97 µM (active)
CC1=C(/C=C/C(C)=C/C=C/C(C)=C/C(=O)O)C(C)(C)CCC1,AC50,[14],4.36 µM (active)
CCc1nn(C2CCCCC2)c2cc(C3(C#N)CCC(C(=O)O)CC3)ccc12 (centres undefined),outcome,[9],inactive
CCCCCCCCCCCCc1ccccc1S(=O)(=O)O,AC50,[15],41 µM (active)
same,AC50,[7],33.5 µM (active)
same,AC50,[8],17.2 µM (active)
same,AC50,[5],38 µM (active)
same,AC50,[9],7.58 µM (active)
same,AC50,[19],12.3 µM (active)
same,AC50,[13],12.1 µM (active)
same,AC50,[3],38.7 µM (active)
same,AC50,[4],15.1 µM (active)
CCCCCCCCCCCCCC[N+](C)(C)C,AC50,[6],1.07 µM (active)
same,AC50,[5],4.81 µM (active)
same,AC50,[4],8.19 µM (active)
NC(=O)N1C(=O)C(C(=O)c2cc(Cl)cs2)c2cc(F)c(Cl)cc21 (centres undefined),outcome,[9],inactive
same,outcome,[19],inactive
same,AC50,[13],0.961 µM (active)
same,outcome,[2],inactive
same,outcome,[1],inactive
same,outcome,[4],inactive
Nc1cccc2c(N)cccc12,outcome,[5],inactive
same,outcome,[13],inactive
CCC(=C(c1ccc(O)cc1)c1ccc(OCCN(C)C)cc1)c1ccccc1,outcome,[6],inactive
same,AC50,[8],2.52 µM (active)
same,outcome,[17],inactive
same,AC50,[2],0.808 µM (active)
same,AC50,[18],4.17 µM (active)
same,AC50,[4],3.93 µM (active)
